# From PubChem BioAssay
# Sampled rows, rich in hits. Any-hit rate of the full collection: about 0.95%.
# A647 autofl: compound fluoresces in the A647 spectral region. Compound fluorescence, A647 channel (570/671 nm), Tris buffer. max dye-equivalent concentration, M. 59,000 tested, under 10 active. AID 592;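 note: values scaled relative to a standard on each plate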
#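 Buffer was dispensed, compounds and Alexa 647 standards were pin-transferred, and plates sat 15 min at room temperature. Intensity at 570/671 nm was then converted to dye-equivalent concentration using the plate's A647 standard curve.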
# Resorufin autofl: compounds fluorescent in resorufin spectral region. max dye-equivalent concentration, M. 59,000 compounds, 0.04% hits. AID 588. Compound fluorescence, resorufin region 547/598 nm, buffer; active compounds read high
#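 Dye-equivalent concentration values derive from comparing each well's 547/598 nm fluorescence against resorufin standards included on every plate. Incubation was 15 min at room temperature in 100 mM Tris, pH 8.0.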
# Texas Red fluor: compound fluoresces in the Texas Red spectral region; Compound fluorescence, Texas Red channel, 547/618 nm; active compounds read high; max dye-equivalent concentration, M; 59,000 compounds, 0.06% hits; AID 587; in the data active = max dye-equivalent concentration above about 10 nM; inconclusive = between about 1.1 nM and that limit
#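 Compound titrations in 100 mM Tris pH 8.0 were incubated 15 min at room temperature and read at 547 nm excitation / 618 nm emission. Texas Red six-point standard curve on each plate converted fluorescence to dye-equivalent concentration.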
# Rhodamine autofl: compound autofluorescence in rhodamine spectral region. 59,000 compounds, 0.05% hits. max dye-equivalent concentration, M. Rhodamine-region fluorescence, 547/598 nm, Tris buffer; active compounds read high; in the data active = max dye-equivalent concentration above about 11 nM; inconclusive = between about 1.1 nM and that limit
#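 Read-out is relative fluorescence at 547 nm excitation and 598 nm emission, expressed as dye-equivalent concentration using rhodamine standards on every plate. Each compound was profiled across a concentration series after 15 min in 100 mM Tris, pH 8.0.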
# A488 autofl: compound autofluorescence in A488 spectral region | compound autofluorescence, A488 spectral region, dye equivalency; Compound Type: qHTS ECL - MLSMR | max dye equivalency, M | 59,000 compounds, 0.1% hits
#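 Compounds pin-transferred into 100 mM Tris buffer, pH 8.0, incubated 15 min at room temperature, then imaged with 480 nm excitation/540 nm emission filters. Fluorescence converted to Alexa 488 dye-equivalent concentration via an on-plate six-point A488 standard curve.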
# Fluorescein fluor: fluorescein region autofluorescence; Compound autofluorescence, 480/540 nm, fluorescein-equivalent; active compounds read high; max fluorescein-equivalent concentration, M; 59,000 compounds, 0.91% hits; AID 593; in the data active = max fluorescein-equivalent concentration above about 10 nM; inconclusive = between about 1.1 nM and that limit
#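 Values reflect compound autofluorescence, normalized to fluorescein on the same plate and reported at each tested concentration. Conditions: 100 mM Tris pH 8.0, room temperature, 15 min, excitation 480 nm, emission 540 nm.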
# * hit, by the source's call; i = inactive; ? = inconclusive; ! = a repeat was not active. Unless noted, the rule behind the calls is not given here.
SMILES,A647 autofl,Resorufin autofl,Texas Red fluor,Rhodamine autofl,A488 autofl,Fluorescein fluor
Cc1cc(N2CCOCC2)n2nc(-c3cccc(F)c3)cc2n1,2.7e-09,i,i,i,i,1.1e-08M*
CN(C)c1ncc2nc(-c3cccs3)c(=O)n(CCc3ccccc3)c2n1,1.22e-08,i,?,i,i,i
O=C(CN1C(=O)c2cccc3cccc1c23)N1CCN(c2ccccc2)CC1,2.9e-09,i,i,i,i,i
CO[C@@]12C[C@@H](COC(=O)c3cncc(Br)c3)CN(C)[C@H]1Cc1cn(C)c3cccc2c13,1e-09,i,i,i,i,2.53e-08M*!
CCOc1cc(-c2ccc(N)c(OCC)c2)ccc1N,1e-09,i,i,i,?,9.79e-08M*
COc1cccc2cc(C(=O)N3CCc4ccccc43)c(=O)oc12,1.17e-08,i,i,i,i,i
CCCCc1cc(=O)oc2c(CN(C)C)c(O)ccc12,2.69e-08,i,i,i,i,?
CCN(CC)c1nc2ccccc2nc1C(C#N)C(=O)NCCCOC (configuration not stated),6.7e-09,i,i,i,i,?
O=C1CN(/N=C\c2ccc([N+](=O)[O-])o2)C(=O)N1,2.4e-08,i,?,i,?,1.61e-07M*
N=C(N)SCC(=O)O,2.3e-09,i,i,i,i,i
CC(C)N1CC2=C(OC(N)=C(C#N)C2c2cccnc2)/C(=C/c2cccnc2)C1 (configuration not stated),6.2e-09,i,1.28e-08M*,i,i,?
COCCn1c(=O)c(-c2ccc(OC)cc2)nc2cnc(Nc3ccccc3)nc21,1e-09,i,i,i,i,2.38e-08M*
Cc1c(CN2CCCCC2)c(O)n(CCCO)c(=O)c1C#N,3.9e-09,i,?,i,i,1.63e-08M*
CCN1C(=O)C2(C(C#N)=C(N)Oc3cc(C)oc(=O)c32)c2ccccc21 (configuration not stated),4.3e-09,i,?,i,i,i
O=C(c1ccncc1)N1CCC2(CCN(Cc3ccncc3)CC2)CC1,1e-09,i,i,i,i,i
C=C[C@H]1CN2CC[C@@H]1C[C@H]2[C@@H](O)c1ccnc2ccc(OC)cc12,6.12e-08,i,i,i,i,?
CCOC(=O)c1c(C)oc2ccc(O)c(CN(C)C)c12,1.7e-08,i,i,i,i,?
CCN(CC)c1ccc2c(Cl)c(Br)c(=O)oc2c1,3.96e-08,i,i,i,i,?
O=[n+]1c2c(n([O-])c3cc(F)c(N4CCCC4)cc31)CCC2,1.18e-08,?,?,?,?,1.71e-07M*
CCN1CCC(O)([C@H](C(=O)O)c2ccccc2)CC1,1e-09,i,i,i,i,i
COCCn1c(=O)c(-c2ccc(Cl)cc2)nc2cnc(OC)nc21,1e-09,i,i,i,i,i
Cn1cccc1C(=O)N1CCC2(CCN(C(=O)Nc3ccccc3)CC2)CC1,1.85e-08,i,i,i,i,i
CC(=O)CSCc1ccccn1,5.28e-08,i,i,i,i,?
O=c1c(-c2cc(F)cc(F)c2)nc2cnc(N3CCOCC3)nc2n1C1CC1,3.81e-08,i,i,i,i,?
C[N+]1(CCC(=O)c2ccco2)CC2CCC(CC2)C1 (configuration not stated),5.62e-08,i,i,i,i,?
SMILES,A647 autofl,Resorufin autofl,Texas Red fluor,Rhodamine autofl,A488 autofl,Fluorescein fluor
CCOC(=O)CSc1nnc(N)s1,2.3e-09,i,?,i,i,?
CC1=NN(c2ccc(S(=O)(=O)O)cc2)C(=O)/C1=C\c1ccc(Cl)cc1,1e-09,i,i,i,i,i
O=C1CC(/C=C/c2ccco2)=Nc2ccccc2N1,2.17e-08,i,?,i,?,3.58e-08M*
CCOc1ccc2nc(NS(=O)(=O)c3ccc4c(c3)n(C)c(=O)n4C)sc2c1,1e-09,i,i,i,i,1.17e-08M*
O=c1c(-c2ccc(Cl)cc2)nc2cnc(N3CCNCC3)nc2n1Cc1cccs1,3.32e-08,i,i,i,i,?
COCCn1c(=O)c(-c2ccccc2)nc2cnc(OC)nc21,1e-09,i,i,i,i,i
COc1ccc(O)c(C(=O)c2cc(C#N)c(=O)n(-c3c(C)n(C)n(-c4ccccc4)c3=O)c2)c1,1e-09,i,i,i,?,1.21e-07M*
O=C(O)c1cc(O)c2c(c1)C(=O)c1cccc(O)c1C2=O,2.33e-08,i,i,i,?,8.63e-08M*
O=C(O)c1ccc2c(c1C(=O)O)C(=O)OC2(c1ccc(O)cc1)c1ccc(O)cc1,4.2e-09,i,i,i,i,i
CCSC1=NC(=O)/C(=C2/C=Cc3ccccc3N2CC)S1,7.5e-09,i,i,i,i,?
O=c1oc2c(CN3CCCCC3)c(O)ccc2cc1-c1nc2ccccc2[nH]1,1e-09,i,i,i,1.4e-07M*,2.83e-06M*
N#CC(C(=O)NCc1ccccc1)c1nc2ccccc2nc1N1CCCC1 (configuration not stated),2.6e-09,i,i,i,2.19e-08M*,3.86e-07M*
Nc1cc(-c2ccncc2)c[nH]c1=O,5.08e-08,i,i,i,i,1.08e-08M*
O=C1NC(=O)[C@@H]2C3c4ccccc4C=CN3[C@H](C(=O)c3cccs3)[C@H]12 (some centres not stated),1.4e-09,i,i,i,i,2.37e-08M*
C[C@@H]1[C@H](C)CC[C@@]2(C(=O)O)CC[C@]3(C)C(=CC[C@H]4[C@@]5(C)CC[C@@H](O)C(C)(C)[C@@H]5CC[C@@]43C)[C@@H]12,2.29e-08,i,i,i,i,?
CCCn1c(O)c(CN2CCCCC2)c(C)c(C#N)c1=O,1.4e-09,i,?,i,i,1.49e-08M*
c1ccc([C@@H]2CN3CCSC3=N2)cc1,7e-09,i,i,i,i,?
CNC/C(Cl)=N/S(=O)(=O)c1ccc(C)cc1,1e-09,i,i,i,i,i
CCCN1CCCc2cc(CN)ccc21,1e-09,i,i,i,?,3.28e-08M*
CS(=O)(=O)N1CCC2(CCN(Cc3ccncc3)CC2)CC1,2.62e-08,i,i,i,i,?
O=C1OC2(c3ccc(O)cc3Oc3cc(O)ccc32)c2c1c(-c1ccccc1)c(-c1ccccc1)c(-c1ccccc1)c2-c1ccccc1,1e-09,?,i,?,2.29e-08M*,4.81e-07M*
Cc1ccc2nc3sc(C(=O)N4CCOCC4)c(N)c3cc2c1,1.1e-09,i,i,i,?,8.1e-08M*
